A short description of test [1]: qHTS assay to identify aromatase inhibitors - cell viability counter screen (AID 743084).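 Also: cells stimulated with testosterone during compound exposure; nearly all actives have a fitted effect of over 55% in size.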 Also: potency is read from the fitted curve at half-maximal effect.
The target of test [2] is Aryl hydrocarbon receptor (Homo sapiens) (UniProt P35869). The test is described as follows: qHTS assay to identify small molecule that activate the aryl hydrocarbon receptor (AhR) signaling pathway (AID 743085). Also: nearly all actives have a fitted effect of over 15% in size. Also: potency is read from the fitted curve at half-maximal effect.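 As to activation: HG2L7.5c1 human HepG2 liver cells with stably integrated DRE-driven firefly reporter; series mostly up to about 70 µM.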 In outline: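 Cell line HG2L7.5c1 (human hepatoma, 20× DRE-luc). Plated, 5 h 37C, compound/DMSO added, 24 h 37C. CellTiter-Fluor 30 min 37C → fluorescence; then ONE-Glo 30 min RT → luminescence.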

The nature of test [3]: qHTS assay to identify small molecule that activate the aryl hydrocarbon receptor (AhR) signaling pathway - cell viability counter screen (AID 743086). Also: nearly all actives have a fitted effect of over 45% in size. Also: potency is read from the fitted curve at half-maximal effect. In outline: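 HepG2-AhR-luc (HG2L7.5c1) cells, 4000/well, treated 24 h at 37 C with compound; viability measured as CellTiter-Fluor fluorescence after 30 min in the same wells as the luciferase read.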
In test [4] the target is Peroxisome proliferator-activated receptor gamma (Homo sapiens) (UniProt P37231). In words: qHTS assay to identify small molecule agonists of the peroxisome proliferator-activated receptor gamma (PPARg) signaling pathway (AID 743094; active = well fitted activation curve with a large enough effect in the signal ratio in the repeat runs, not every such curve was filed as active; the % refers to the signal ratio). In short, it runs like this: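 Following 5 h plating at 37C, PPARg-bla HEK293H cells receive compound or DMSO for 17 h; fluorescence intensity is recorded after LiveBLAzer B/G loading for 1 h at room temperature.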

Test [5] is described as follows: qHTS assay to identify small molecule phospholipidosis (PLD) inducers (AID 1259344; active = well fitted curve in the direction sought with a large enough effect; an effect the other way counts as inactive or inconclusive). In outline:
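HepG2 cells, 900/well, treated with compound plus LipidTOX Red for 24 h at 37 C; amiodarone positive and DMSO negative controls. Fixed with paraformaldehyde/Hoechst, then high-content imaging scored LipidTOX pit count and integrated intensity per well and per cell.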

In PubChem BioAssay (Tox21) one finds Potency and PLD induction data, which are given here for 21 compounds.

Inconclusive results are not listed. A number with no mark means an inactive call. Activity calls are given as the source filed them. Unless noted, calls follow the shape of the dose curve; as a rule, active = well fitted curve in the direction sought with a large enough effect in the repeat runs; inconclusive = weak or mixed curves; inactive = no such curve, though single readings can be large; an effect the other way counts as inactive or inconclusive. Starred links: 1 amine or outer side, 2 acyl side, 3 side chain; linkers in the order of their positions; H or OH if unused. Positions of bridges follow the written chain, without caps; N, C: chain ends. Non-standard residues stand in square brackets, D forms with d. Residues, ends and D or L forms follow the SMILES beside them. *: point of attachment. X5 = NC1=N[C@@H]([C@H](N[*:1])C(=O)[*:2])C[C@H](O)N1; ΔAla(Z-3-ureido) = NC(=O)N/C=C(\N)C(=O)O; β3hOrn = NCCC[C@H](N)CC(=O)*; X2 = CC[C@H](C)CCCCC(=O)*; Dab = NCC[C@H](N)C(=O)O; Dap = NC[C@H](N)C(=O)O
% is scaled to controls: 0 for no effect and ±100 for the full control effect.

Chain of Peroxisome proliferator-activated receptor gamma (Homo sapiens) (P37231 whole entry, looked up): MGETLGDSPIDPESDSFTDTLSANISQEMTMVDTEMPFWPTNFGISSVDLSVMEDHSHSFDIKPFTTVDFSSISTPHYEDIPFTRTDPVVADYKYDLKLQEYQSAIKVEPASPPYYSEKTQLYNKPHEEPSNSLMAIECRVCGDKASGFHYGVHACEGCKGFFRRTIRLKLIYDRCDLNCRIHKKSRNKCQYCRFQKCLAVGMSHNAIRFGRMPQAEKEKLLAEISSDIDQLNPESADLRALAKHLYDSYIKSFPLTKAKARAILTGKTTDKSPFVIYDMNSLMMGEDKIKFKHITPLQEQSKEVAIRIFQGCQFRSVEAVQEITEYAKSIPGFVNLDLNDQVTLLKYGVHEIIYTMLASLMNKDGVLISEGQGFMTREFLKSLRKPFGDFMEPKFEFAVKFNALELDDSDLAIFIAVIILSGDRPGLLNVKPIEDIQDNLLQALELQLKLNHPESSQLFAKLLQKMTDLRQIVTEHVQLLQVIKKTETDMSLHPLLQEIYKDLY
Chain of Aryl hydrocarbon receptor (Homo sapiens) (P35869 whole entry, looked up): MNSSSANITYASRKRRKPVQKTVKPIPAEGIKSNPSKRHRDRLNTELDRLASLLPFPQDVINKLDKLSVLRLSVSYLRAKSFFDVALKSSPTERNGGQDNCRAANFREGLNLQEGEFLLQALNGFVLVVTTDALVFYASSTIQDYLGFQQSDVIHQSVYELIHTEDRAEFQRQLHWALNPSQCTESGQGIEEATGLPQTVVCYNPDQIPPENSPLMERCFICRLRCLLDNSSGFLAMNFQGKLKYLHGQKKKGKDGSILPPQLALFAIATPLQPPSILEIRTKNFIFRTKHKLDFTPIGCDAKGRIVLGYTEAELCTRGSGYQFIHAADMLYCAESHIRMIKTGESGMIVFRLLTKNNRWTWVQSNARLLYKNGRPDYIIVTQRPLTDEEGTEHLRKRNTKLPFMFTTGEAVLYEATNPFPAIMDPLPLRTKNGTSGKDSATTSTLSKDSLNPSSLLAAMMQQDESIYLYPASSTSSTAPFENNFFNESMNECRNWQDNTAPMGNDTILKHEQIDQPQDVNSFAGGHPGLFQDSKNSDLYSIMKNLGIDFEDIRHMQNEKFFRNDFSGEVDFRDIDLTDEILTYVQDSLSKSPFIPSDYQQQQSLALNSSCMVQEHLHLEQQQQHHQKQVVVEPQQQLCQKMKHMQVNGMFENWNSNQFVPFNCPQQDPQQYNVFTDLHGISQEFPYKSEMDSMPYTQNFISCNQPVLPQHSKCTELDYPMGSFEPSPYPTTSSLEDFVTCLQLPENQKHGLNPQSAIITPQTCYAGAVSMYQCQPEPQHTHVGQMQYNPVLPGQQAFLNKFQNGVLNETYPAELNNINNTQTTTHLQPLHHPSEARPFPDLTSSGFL

As to `CCOC(=O)Cc1cccc(-c2cc(CCCCCCc3ccc(O[C@H]4O[C@H](COC(C)=O)[C@@H](OC(C)=O)[C@H](OC(C)=O)[C@@H]4OC(C)=O)c(-c4cccc(CC(=O)OCC)c4)c3)ccc2O[C@H]2O[C@H](COC(C)=O)[C@@H](OC(C)=O)[C@H](OC(C)=O)[C@@H]2OC(C)=O)c1`, the Potency result in test [1], in test [2], in test [3], in test [4] and in test [5] was “inactive” throughout.
As to `CCOC(=O)COc1ccc2c(C)c(CCN(CC)CC)c(=O)oc2c1`, the Potency entry in test [1], in test [2], in test [3] and in test [4] was “inactive” each time. Moreover, the PLD induction in test [5] is -3.34% [at 7.66 µM].
In the case of `NCCC[C@H](N)CC(=O)N[C@H]1CNC(=O)[C@H]([C@H]2C[C@H](O)NC(N)=N2)NC(=O)/C(=C/NC(N)=O)NC(=O)[C@H](CO)NC(=O)[C@H](CO)NC1=O` (β3hOrn-[Dap]SS[ΔAla(Z-3-ureido)][X5]; lactam 1-C), the Potency entry in test [1], in test [2], in test [3], in test [4] and in test [5] was “inactive” in each case.
Take `CNC[C@@H]1CC[C@@H](N)[C@@H](O[C@H]2[C@H](O)[C@@H](O[C@H]3OC[C@](C)(O)[C@H](NC)[C@H]3O)[C@H](N)C[C@@H]2N)O1`: the Potency entry in test [1], in test [2], in test [3] and in test [4] was “inactive” each time. Besides, the PLD induction in test [5] was -1.48% [at 7.66 µM].
Take `COc1ccc(CCNCC(O)COc2cccc(C)c2)cc1OC` (stereo not given): the Potency entry in test [1], in test [2], in test [3], in test [4] and in test [5] was “inactive” each time.
As to `C=C1c2c(Cl)ccc(O)c2C(O)=C2C(=O)[C@]3(O)C(O)=C(C(N)=O)C(=O)[C@@H](N(C)C)[C@@H]3[C@@H](O)[C@H]12`, the Potency result in test [1], in test [2], in test [3], in test [4] and in test [5] was “inactive” each time.
As to `O=S(=O)(O)Oc1ccc(C(c2ccc(OS(=O)(=O)O)cc2)c2ccccn2)cc1`, the Potency entry in test [1], in test [2], in test [3], in test [4] and in test [5] was “inactive” each time.
Consider `O=C(O)c1ccc(OCCn2ccnc2)cc1`, for which the Potency entry in test [1], in test [2], in test [3], in test [4] and in test [5] was “inactive” each time.
As to `COc1cc(S(C)=O)ccc1-c1nc2ncccc2[nH]1` (stereo not given), the Potency entry in test [1], in test [3], in test [4] and in test [5] was “inactive” in each case. Further, the Potency in test [2] is 2110 nM (active).
Regarding `C[C@H](/C=C/[C@H](C)C(C)(C)O)[C@H]1CC[C@H]2/C(=C/C=C3C[C@@H](O)C[C@H](O)C3)CCC[C@]12C`, the Potency entry in test [1], in test [2], in test [3], in test [4] and in test [5] was “inactive” each time.
As for `CCCCCCCCCCCCCCCC(=O)OC[C@@H](NC(=O)C(Cl)Cl)[C@H](O)c1ccc([N+](=O)[O-])cc1`, the Potency result in test [1], in test [2], in test [3], in test [4] and in test [5] was “inactive” throughout.
In the case of `CN(C(=O)CO)c1c(I)c(C(=O)NCC(O)CO)c(I)c(C(=O)NCC(O)CO)c1I` (stereo not given), the Potency result in test [1], in test [2], in test [3], in test [4] and in test [5] was “inactive” throughout.
Turning to `CC(=O)O[C@H]1CC[C@@]2(C)C(=CC[C@H]3[C@@H]4CC[C@H](C(C)=O)[C@@]4(C)CC[C@@H]32)C1`, the Potency entry in test [1], in test [2], in test [3] and in test [4] was “inactive” each time. The PLD induction in test [5] is 6.8% [at 7.66 µM].
For the compound `Nc1c(Br)cc(Br)cc1CNC1CCC(O)CC1` (stereo not given), the Potency result in test [1], in test [2], in test [3], in test [4] and in test [5] was “inactive” in each case.
Turning to `COCC1=C(C(=O)OC(C)OC(=O)OC(C)C)N2C(=O)[C@@H](NC(=O)/C(=N\OC)c3csc(N)n3)[C@H]2SC1` (stereo not given in full), the Potency result in test [1], in test [2], in test [3], in test [4] and in test [5] was “inactive” each time.
For the compound `O=P(O)(O)OC(CO)CO`, the Potency entry in test [1], in test [2], in test [3], in test [4] and in test [5] was “inactive” each time.
As to `COc1ccc(C2NC(=S)N3C(c4ccc(OC)c(OC)c4)NC(=S)N23)cc1OC` (stereo not given), the figures for the Potency in test [1] and in test [3] were 188 nM (active) and 211 nM (active), respectively. Further, the Potency entry in test [2] and in test [4] was “inactive” throughout. Besides, in test [5], the PLD induction was -4.32% [at 7.66 µM].
As for `Cc1c(O)cc2c(c1C)O[C@](C)(CCC[C@H](C)CCC[C@H](C)CCCC(C)C)CC2`, the Potency entry in test [1], in test [2], in test [3], in test [4] and in test [5] was “inactive” in each case.
Take `NCCCNCCCCNC(=O)C(O)NC(=O)CCCCCCN=C(N)N` (stereo not given): the Potency entry in test [1], in test [2], in test [3] and in test [4] was “inactive” in each case. In addition, the PLD induction in test [5] was -1.69% [at 7.66 µM].
For `CCCCCC(O)/C=C/C=O` (stereo not given), the Potency entry in test [1], in test [2], in test [3], in test [4] and in test [5] was “inactive” in each case.
In the case of `CC[C@H](C)CCCCC(=O)N[C@@H](CCN)C(=O)N[C@H](C(=O)N[C@@H](CCN)C(=O)N[C@H]1CCNC(=O)[C@H]([C@@H](C)O)NC(=O)[C@H](CCN)NC(=O)[C@H](CCN)NC(=O)[C@H](CC(C)C)NC(=O)[C@@H](CC(C)C)NC(=O)[C@H](CCN)NC1=O)[C@@H](C)O` (X2-[Dab]T[Dab][Dab][Dab][dL]L[Dab][Dab]T; lactam 4-C), the Potency result in test [1], in test [2], in test [3], in test [4] and in test [5] was “inactive” in each case.
